In PubChem BioAssay (EPA / NIEHS):
The source made the active and inactive calls. The calls were made as follows: active = hit-call score of the fitted dose curve at least 0.9, where 1 is the maximum; inactive = score below 0.9.

Target: Hepatocyte nuclear factor 6 (Homo sapiens) (UniProt Q9UBC0)
Assay: ATG_HNF6_CIS: Attagene CIS-FACTORIAL HepG2 Assay for human Hepatocyte Nuclear Factor 6 (HNF6) (AID 2282952)
Conditions: HepG2 Attagene cis-factorial HNF6 reporter transcription; actives raise or lower the signal
Experimental: ATG_CIS is a cell-based, multiplexed-readout assay that uses HepG2, a human liver cell line, with measurements taken at 24 hours after chemical dosing in a 24-well plate.ATG_HNF6_CIS is one of 52 assay component(s) measured or calculated from the ATG_CIS assay. It is designed to make measurements of mRNA induction, a form of inducible reporter, as detected with fluorescence intensity signals by Reverse transcription polymerase chain reaction (RT-PCR) and Capillary electrophoresis technology.Data from the assay component ATG_HNF6_CIS was analyzed into 1 assay endpoint. This assay endpoint, ATG_HNF6_CIS, was analyzed with bidirectional fitting relative to DMSO as the negative control and baseline of activity. Using a type of inducible reporter, measures of mRNA for gain or loss-of-signal activity can be used to understand the reporter gene at the transcription factor-level as they relate to the gene ONECUT1. Furthermore, this assay endpoint can be referred to as a primary readout, because this assay has produced multiple assay endpoints where this one serves a reporter gene function. To generalize the intended target to other relatable targets, this assay endpoint is annotated to the dna binding intended target family, where the subfamily is homeobox protein.
Human liver HepG2 cells are transiently transfected with multiple reporter transcription units (MRTUs) in 6-well plates using FuGene 6 reagent (Roche; 3 ml FuGene/1 mg DNA). The MRTU constructs are regulated by a cis-regulating element (promoter). […] A major difference between the CIS and TRANS system is that in CIS activities of endogenous TFs are measured, whereas the TRANS assay evaluates changes in activities of exogenous, chimeric NR-Gal4 proteins. […] At the end of 24 hour incubation, total RNA was isolated using TriZol reagent (Invitrogen). The isolated RNA is then reverse-transcribed using oligo(dT) primer and Mo-MLV reverse transcriptase (Invitrogen) with DNAse I (Ambion) treatment for 30 min. The one-tenth of the produced cDNA was amplified by PCR using Taq DNA polymerase (Invitrogen) and two reporter sequence-specific primers. The PCR products were fluorescently labeled by primer extension with 6-arboxyfluorescein (6-FAM) 5'-labeled reporter sequence-specific primer (2 min at 95 C, 20 s at 68 C and 10 min at 72 C) and these products were digested with 5U of HpaI (New England Biolabs) for 2h at 37 C. The fragments were purified using Qiaquick PCR columns (Qiagen), analyzed on an ABI 3130xL genetic analyzer (Applied Biosystems) with peak positions identified by using a set of X-rhodamine (ROX)-labeled MapMarker1000 molecular weight standards (BioVentures). The raw capillary electrophoresis data was processed using Attagraph software (Attagene).

Hepatocyte nuclear factor 6 (Homo sapiens), sequence (Q9UBC0 whole entry, looked up): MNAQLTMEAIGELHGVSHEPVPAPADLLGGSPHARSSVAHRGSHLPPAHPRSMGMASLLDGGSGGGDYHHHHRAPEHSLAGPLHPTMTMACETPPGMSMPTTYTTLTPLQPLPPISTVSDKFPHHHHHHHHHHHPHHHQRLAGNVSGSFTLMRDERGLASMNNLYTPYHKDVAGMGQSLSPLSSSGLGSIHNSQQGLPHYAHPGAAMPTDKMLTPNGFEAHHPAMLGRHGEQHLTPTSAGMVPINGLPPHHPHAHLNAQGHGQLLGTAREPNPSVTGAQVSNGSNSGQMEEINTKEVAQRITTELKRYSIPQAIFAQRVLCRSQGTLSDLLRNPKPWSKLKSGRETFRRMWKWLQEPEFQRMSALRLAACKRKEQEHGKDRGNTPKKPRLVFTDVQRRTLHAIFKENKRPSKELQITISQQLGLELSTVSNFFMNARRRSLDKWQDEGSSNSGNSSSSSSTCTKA

SMILES	outcome	AC50
O=C(Oc1ccccc1)c1ccccc1C(=O)Oc1ccccc1	inactive	
CC1=NN(c2ccc(S(=O)(=O)O)cc2)C(=O)C1N=Nc1ccccc1 (stereo not given)	inactive	
C=C(C)C(=O)OCC(O)COc1ccc(C(C)(C)c2ccc(OCC(O)COC(=O)C(=C)C)cc2)cc1 (stereo not given)	inactive	
CCCCOCCOCCOC(C)=O	inactive	
C=CCOC(=O)c1ccc(C(=O)OCC=C)c(C(=O)OCC=C)c1	inactive	
O=S(=O)(O)c1ccc(Nc2nc(Nc3ccc(C=Cc4ccc(Nc5nc(Nc6ccc(S(=O)(=O)O)cc6)nc(N(CCO)CCO)n5)cc4S(=O)(=O)O)c(S(=O)(=O)O)c3)nc(N(CCO)CCO)n2)cc1	inactive	
CC12CCC(CC1)C(C)(C)O2	inactive	
O=C(O)c1ccc2c(c1)C(=O)OC2=O	inactive	
CC(=O)c1ccc(S(=O)(=O)NC(=O)NC2CCCCC2)cc1	inactive	
CC1C(C)(C)C2=C(C(=O)CCC2)C1(C)C (stereo not given)	inactive	
Cc1ccc2c(c1)CCCN2	inactive	
CC(=O)c1ccccc1O	inactive	
N#CC1(N)CCCCC1	inactive	
CC(C)=CCCC(C)=CC#N	inactive	
CCCCCCCCC(CO)CCCCCC (stereo not given)		172 µM (active)
COc1cc(O)c(C(=O)c2ccccc2)cc1S(=O)(=O)O	inactive	
CCCCCC(=O)OCC	inactive	
O=S(=O)(O)c1ccc(N=Nc2c(O)ccc3ccccc23)cc1	inactive	
CC(c1cc(C(C)(C)C)cc(C(C)(C)C)c1O)c1cc(C(C)(C)C)cc(C(C)(C)C)c1O	inactive	
CC(=O)C(C)C	inactive	

SMILES	outcome	AC50
Oc1ccc(-c2ccccc2)c(Cl)c1	inactive	
CCCc1ccc(O)c(OC)c1	inactive	
CCOC(=O)OC(=O)OCC	inactive	
Cc1ccccc1CCO	inactive	
C=C(C)OC(C)=O	inactive	
CC(C)OC(=O)c1ccccc1	inactive	
Cc1cc(C)n(CO)n1	inactive	
COc1cc(C)ccc1O	inactive	
O=c1c(O)c(-c2ccc(O)cc2O)oc2cc(O)cc(O)c12	inactive	
Cc1cccc(C(C)(C)C)c1O	inactive	
COC(OC)(C(=O)c1ccccc1)c1ccccc1	inactive	
COC(C=C(C)CCC=C(C)C)OC	inactive	
COC(=O)c1ccccc1C	inactive	
CC(C)c1ccc2ncccc2c1	inactive	
CCCCCOC(=O)CCCCC	inactive	
O=C(O)C1CCC(C(=O)O)CC1 (stereo not given)	inactive	
C=C(C)C1CC=C(C)CC1 (stereo not given)	inactive	
C=CCCCCCCCCC=O	inactive	
CCCCCCCCCCCC(=O)N(C)CC(=O)O	inactive	
COCC(=O)O	inactive	
